Source: PubChem BioAssay (Tox21)
“And” between values parts separate entries of the source, which are not always exact repeats. Equal entries are not always repeated. Results filed as inconclusive are left out. The source made the active and inactive calls. The call rests on the fitted dose curve; in most records, active means well fitted inhibition curve with a large enough effect in the repeat runs; inconclusive means weak or mixed curves; inactive means no such curve, though single readings can be large or run the other way.

target: Cytochrome P450 2C9 (Homo sapiens) (UniProt P11712); test: Cytochrome P450 Family 2 Subfamily C Member 9 (CYP2C9) small molecule antagonists: luciferase reporter qHTS assay (AID 1671198); conditions: P450-Glo CYP2C9 enzyme assay, luciferin luminescence; series mostly up to 115 µM; further: nearly all actives have a fitted effect of over 50% in size
Outline: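 Enzyme-substrate mix preincubated with compound 10 min at room temperature; reaction started with NADPH regeneration solution, 1 h 37C. Luminescent luciferin product read after 20 min detection reagent.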
Potency means the concentration at half of the fitted maximal effect.

Chain of Cytochrome P450 2C9 (Homo sapiens) (P11712 whole entry, looked up): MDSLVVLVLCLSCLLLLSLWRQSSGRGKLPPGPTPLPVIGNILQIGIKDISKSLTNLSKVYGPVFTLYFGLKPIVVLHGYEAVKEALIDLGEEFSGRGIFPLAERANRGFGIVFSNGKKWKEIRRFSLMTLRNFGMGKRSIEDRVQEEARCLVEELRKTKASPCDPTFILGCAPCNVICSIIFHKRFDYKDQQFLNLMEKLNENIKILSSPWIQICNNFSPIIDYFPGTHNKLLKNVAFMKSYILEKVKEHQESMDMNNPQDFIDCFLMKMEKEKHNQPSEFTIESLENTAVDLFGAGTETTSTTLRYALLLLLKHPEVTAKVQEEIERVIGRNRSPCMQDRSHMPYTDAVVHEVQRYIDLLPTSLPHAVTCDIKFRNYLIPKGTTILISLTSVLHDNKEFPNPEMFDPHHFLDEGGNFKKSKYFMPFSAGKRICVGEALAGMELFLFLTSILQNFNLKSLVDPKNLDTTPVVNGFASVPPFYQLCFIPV

SMILES | Potency
Nc1ccc(Sc2ccc(N)cc2)cc1 | 1.23 µM (active)
Oc1ccccc1Br | inactive
COc1ccc(N)cc1N | 41.2 µM (active) and 24.2 µM (active)
CC(C)CCCCCOC(=O)c1ccccc1C(=O)OCCCCCC(C)C | 12.5 µM (active)
O=[N+]([O-])c1c2ccccc2cc2ccccc12 | 11.1 µM (active)
S=C=Nc1cccc2ccccc12 | 4.98 µM (active)
CC(C)C(=O)Cl | inactive
O=C(O)c1cc[c]([Hg][Cl])cc1 | 4.48 µM (active)
O=C/C(Cl)=C(/Cl)C(=O)O | inactive
CC(=[OH+])/C=C(/C)[O-].CC(=[OH+])/C=C(\C)[O-].CC(=[OH+])/C=C(\C)[O-].[Al] | inactive
CCOC(=O)C1(c2ccccc2)CCN(CCC(C#N)(c2ccccc2)c2ccccc2)CC1 | 3.09 µM (active)
CCOP(=O)(NC(C)C)Oc1ccc(SC)c(C)c1 (stereo not drawn) | 11.9 µM (active)
Oc1ccc2ccc3cccc4ccc1c2c34 | 35.6 µM (active)
CN(CCCC(O)c1cccnc1)N=O (stereo not drawn) | inactive
C[C@]12CC[C@@H]3c4ccc(OC(=O)N(CCCl)CCCl)cc4CC[C@H]3[C@@H]1CC[C@@H]2O | inactive
COc1ccc(/C(=C/C(=O)N2CCOCC2)c2ccc(Cl)cc2)cc1OC | 31.7 µM (active)
CC(C)[C@H](C(=O)OC(C#N)c1cccc(Oc2ccccc2)c1)c1ccc(OC(F)F)cc1 (stereo partly drawn) | 3.99 µM (active)

SMILES | Potency
O=[N+]([O-])c1ccc2ccc3cccc4ccc1c2c34 | inactive
Oc1ccc(C2(c3ccc(O)cc3)c3ccccc3-c3ccccc32)cc1 | 20 µM (active)
N#CSCSC#N | 32.4 µM (active) and 35.2 µM (active)
BrCBr | inactive
ClC(Cl)=C(c1ccc(Cl)cc1)c1ccc(Cl)cc1 | 14.5 µM (active) and 12.6 µM (active)
CC(Cl)CN(C)C (stereo not drawn) | inactive
O=C1C=CC(=O)c2ccccc21 | 11.2 µM (active)
C[C@]12CC[C@H](O)C[C@H]1CC[C@@H]1[C@@H]2C[C@@H](O)[C@]2(C)[C@@H](C3=CC(=O)OC3)CC[C@]12O | inactive
COc1ccc(OC)c(CC(C)N)c1 (stereo not drawn) | inactive
CCCCOP(=O)(CCCC)OCCCC | 31.7 µM (active)
CC(C)(c1ccc(O)c(-c2ccccc2)c1)c1ccc(O)c(-c2ccccc2)c1 | 3.17 µM (active)
N#Cc1ccc(O)cc1 | inactive
C1CCC2CCCCC2C1 (stereo not drawn) | inactive
CC1(C)CC/C(=C/c2ccc(Cl)cc2)C1(O)Cn1cncn1 (stereo not drawn) | 1.12 µM (active)
Cc1ccc(CCl)cc1 | inactive
CCc1ccccc1C | inactive
